A number with no mark means an inactive call. Inconclusive results are not listed. Activity calls are given as the source filed them. Unless noted, calls come from the whole dose curve; as a rule, active = well fitted curve in the direction sought with a large enough effect; inconclusive = small, poorly fitted or top-dose-only effect, or another doubt; inactive = no such curve, though single readings can be large; an effect the other way counts as inactive or inconclusive. Some results are limits rather than exact numbers.

Experimental findings from PubChem BioAssay (NCATS) are described below.

For experiment [1], the target named is Lysosomal acid glucosylceramidase (Homo sapiens) (UniProt P04062). Kind of experiment: Glucocerebrosidase-p2 (AID 348; in the data active = potency below about 10 µM; note: potency is the fitted concentration of half-maximal effect). Particulars: purified GBA, blue fluorogenic substrate, 40 min. In a few lines:
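Normal human glucocerebrosidase (0.2 nM) with blue fluorogenic substrate (80 uM final) in citrate/phosphate pH 5.9 with 10mM sodium taurocholate, 0.01% tween-20; 40 min RT, NaOH/glycine stop; fluorescence Ex 365/Em 440; AC50 from a titration from 0.6 nM upwards.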

Experiment [2] can be described thus: AP1 Signaling Pathway (AID 357; active = well fitted curve in either direction with a large enough effect, not every such curve was filed as active; note: % is set by controls: 0 for no effect and ±100 for the full control effect). Particulars: ME-180 AP-1-bla reporter, EGF-induced, beta-lactamase ratio, 5 h; at 7.69 µM (top of the series) unless noted. The gist of the method: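 Cells are seeded overnight, exposed to compound titrations and an EC50 level of EGF for 5 hours at 37 °C, then loaded with CCF4 dye for 2.5 hours. Beta-lactamase activity under the AP-1 element is read as a blue/green ratio.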

In experiment [3] the target is Cytochrome P450 1A2 (Homo sapiens) (UniProt P05177). Description: p450-cyp1a2 (AID 410; calls by dose curve; note: potency is the fitted concentration of half-maximal effect;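 for activity change, negative = inhibition: -100% = full effect of reference inhibitor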). The following applies: recombinant CYP1A2, luciferin-ME demethylation, luminescence; series mostly up to 57 µM. The gist of the method:
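Luminescent demethylation readout: Luciferin-ME (100uM, equal to Km) turned over by 20nM CYP1A2 for 60 min at room temperature after NADPH regeneration addition, following 10 min compound preincubation. Normalization used 57 uM furafylline as full inhibition.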

Experiment [4] addresses Glucocorticoid receptor (Homo sapiens) (UniProt P04150). Kind of experiment: GR-GFP Redistribution (AID 450;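 active = compounds whose dose series gives a full or clear partial fitted curve of increased nuclear translocation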; note: potency is the fitted concentration of half-maximal effect). The following applies: U2OS GR-GFP nuclear translocation, laser cytometry, 2 h.
Experiment [5] has the same target. Kind of experiment: GR-EFC Redistribution (AID 451; calls by dose curve; note: potency is the fitted concentration of half-maximal effect). Particulars: CHO-K1 GR-EFC translocation, beta-gal luminescence, 2 h. The gist of the method:
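CHO-K1 cells stably expressing nuclear-localized β-gal enzyme acceptor and GR fused C-terminally to the enzyme donor fragment; ligand-driven nuclear translocation restores β-gal by complementation. Compounds titrated up to 46 uM final, 2 h at 37 °C; luminescence read.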

In experiment [6] the target is Mitogen-activated protein kinase 10 (Mus musculus) (UniProt Q61831). Description: JNK3 AlphaScreen Assay (AID 530; active = well fitted curve in either direction with a large enough effect, not every such curve was filed as active;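 note: kinase came from lysate of stimulated human HepG2 cells; % is set by controls: 0 for no effect and ±100 for the full control effect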). Particulars: JNK3 lysate, c-Jun phosphorylation; series mostly up to 57.1 µM. In a few lines: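 Phosphorylation of biotinylated GST-cJun(1-79) at Ser73 is measured by AlphaScreen proximity luminescence. Enzyme is JNK3 in HepG2 lysates activated with interleukin-1beta and tumor necrosis factor alpha; ATP is 10 uM final.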
Background: In Alpha technology, singlet oxygen from a donor bead excites a nearby acceptor bead.

The target of experiment [7] is 3',5'-cyclic-AMP phosphodiesterase 4B (Homo sapiens) (UniProt Q07343). Kind of experiment: qHTS Assay for Inhibitors of PDE-IV (AID 607; active = well fitted activation curve with a large enough effect in the main read-out, with a control signal flat, not every such curve was filed as active; note: % of control where 0% means no effect). Particulars: HEK293 ACTOne CNG channel cells, membrane potential fluorescence; series mostly up to 22.9 µM. The gist of the method:
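The readout is membrane depolarisation from a cAMP-sensing CNG channel, detected with a potential dye at ex 535/em 590. Cells were HEK293-derived (endogenous PDE-IV) at 1000 cells/well, titrated up to 22.9 uM final.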
Background: Quantitative high-throughput screening tests each substance at several concentrations.

The target of experiment [8] is Cytochrome P450 3A4 (Homo sapiens) (UniProt P08684). Description: qHTS Assay for Activators of Cytochrome P450 3A4 (AID 885). Note: nearly all actives have a fitted effect of over 65% in size. Particulars: recombinant CYP3A4, Luciferin-PPXE luminescence, 60 min; series mostly up to 57.1 µM. The gist of the method: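 Activators are scored by enhanced luminescence from CYP3A4 conversion of luciferin-PPXE (25uM, equal to KM) to luciferin, after 60 min at RT with an NADPH-regenerating system.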
Sequence of Cytochrome P450 3A4 (Homo sapiens) (P08684 whole entry, looked up): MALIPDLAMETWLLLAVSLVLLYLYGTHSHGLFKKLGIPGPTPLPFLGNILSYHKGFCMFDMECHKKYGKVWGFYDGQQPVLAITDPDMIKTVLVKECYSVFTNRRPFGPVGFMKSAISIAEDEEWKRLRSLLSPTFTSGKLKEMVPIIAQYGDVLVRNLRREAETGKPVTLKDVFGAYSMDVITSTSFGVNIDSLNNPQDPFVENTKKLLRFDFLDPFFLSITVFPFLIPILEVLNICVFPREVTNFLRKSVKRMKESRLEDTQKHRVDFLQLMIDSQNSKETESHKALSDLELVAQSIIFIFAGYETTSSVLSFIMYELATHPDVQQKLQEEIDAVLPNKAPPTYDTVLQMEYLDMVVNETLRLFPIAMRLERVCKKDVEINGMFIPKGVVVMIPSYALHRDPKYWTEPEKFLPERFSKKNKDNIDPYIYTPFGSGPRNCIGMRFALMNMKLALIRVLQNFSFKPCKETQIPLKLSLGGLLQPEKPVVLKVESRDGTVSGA

Experiment [9] is described as follows: Confirmation and Secondary Assay for Modulators of Hemoglobin Beta Chain Splicing at IVS2 705 locus (AID 930).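 Note: HeLa cells stably expressing the EGFP-705 splicing reporter; GFP fluorescence per well restored by corrected splicing of the IVS2-705 intron in EGFP; % of control where 0% means no effect.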 Particulars: HeLa EGFP-705 splicing reporter, GFP fluorescence, 48 h; series mostly up to 38.3 µM. In a few lines:
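First, HeLa EGFP-705 cells are seeded at 500/well in Optimem with 2% FCS and left overnight. Next, compound or DMSO is added for 2 days. Finally wells are laser-scanned and total peak GFP intensity scored.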

Experiment [10] is described as follows: Primary qHTS for small molecule stabilizers of the endoplasmic reticulum resident proteome: Secreted ER Calcium Modulated Protein (SERCaMP) assay (AID 1508630). Note: % is set by controls: 0 for no effect and ±100 for the full control effect. The following applies: SH-SY5Y GLuc-SERCaMP (Gaussia luciferase released on ER calcium loss) secretion, thapsigargin, luminescence; series mostly up to 38.4 µM. The gist of the method: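 The SH-SY5Y reporter protocol was run at 3 concentrations up to 38.3 uM (primary) or 11 concentrations (follow-up): 16 h compound, 100 nM thapsigargin for 4 h, then extracellular luciferase luminescence.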

Experiment [11] in a line: Stat Signaling Pathway (AID 446; active = well fitted curve in either direction with a large enough effect, not every such curve was filed as active;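 note: ME-180 cervical cancer cells given 40 pM IL-6 alongside compound; SIE-controlled beta-lactamase reporter measured as 460/530 nm FRET emission ratio; % is set by controls: 0 for no effect and ±100 for the full control effect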). Particulars: ME-180 SIE beta-lactamase reporter, IL-6 stimulated, 5 h; at 7.69 µM (top of the series) unless noted. The gist of the method: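 Emission at 460 and 530 nm (excitation 405 nm) reports SIE-controlled beta-lactamase in ME-180 cells. Cells received compound with 40 pM IL-6 for 5 hrs at 37 C; data scaled between 300 pM IL-6 and 125 nM JAK-inhibitor controls.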

The target in experiment [12] is Cytochrome P450 3A4 (Homo sapiens) (UniProt P08684). Kind of experiment: qHTS Assay for Inhibitors and Substrates of Cytochrome P450 3A4 (AID 884). Note: potency is the fitted concentration of half-maximal effect; nearly all actives have a fitted effect of over 50% in size. Particulars: recombinant CYP3A4, Luciferin-PPXE luminescence; series mostly up to 57.1 µM. The gist of the method: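 Luminescent readout of luciferin produced by CYP3A4 (20 nM) dealkylation of Luciferin-PPXE, 25 uM (its KM). NADPH-driven reaction ran 60 min at RT after 10 min compound preincubation; data scaled to 57 uM ketoconazole as 100% inhibition.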

Experiment [13] deals with Cytochrome P450 2C19 (Homo sapiens) (UniProt P33261). Kind of experiment: qHTS Assay for Inhibitors and Substrates of Cytochrome P450 2C19 (AID 899). Note: nearly all actives have a fitted effect of over 60% in size. Note: potency is the fitted concentration of half-maximal effect. The following applies: recombinant CYP2C19, luciferin-H EGE luminescence; series mostly up to 57.1 µM. The gist of the method:
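NADPH-dependent conversion of Luciferin-H EGE (10uM, at KM) by 5nM enzyme in 50mM KPO4, 60 min at 37C following 10 min compound preincubation. Stopped with luciferin detection buffer; luminescence read after 20 min.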

Experiment [14] concerns the target Cytochrome P450 2C9 (Homo sapiens) (UniProt P11712). Kind of experiment: qHTS Assay for Inhibitors and Substrates of Cytochrome P450 2C9 (AID 883). Note: % is set by controls: 0 for no effect and ±100 for the full control effect; nearly all actives have a fitted effect of over 60% in size. The following applies: recombinant CYP2C9, luciferin-H luminescence, 60 min; series mostly up to 57.1 µM. In a few lines:
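A luminogenic readout tracked human CYP2C9 (10nM) converting deoxyluciferin (100uM, at KM) in 25mM KPO4 during 60 min at 37C with regenerated NADPH. Values normalized to 57uM sulphaphenazole as complete inhibition.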

Experiment [15] has as its target Cytochrome P450 2D6 (Homo sapiens) (UniProt P10635). Kind of experiment: qHTS Assay for Inhibitors and Substrates of Cytochrome P450 2D6 (AID 891). Note: potency is the fitted concentration of half-maximal effect; nearly all actives have a fitted effect of over 60% in size. Particulars: recombinant CYP2D6, luciferin-ME EGE luminescence; series mostly up to 57.1 µM. In a few lines: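 Luminescent read-out of luciferin formed by 5 nM human CYP2D6 demethylating 30 uM Luciferin-ME EGE (Km level) over 60 min at room temperature after NADPH regeneration addition. Data normalized to full inhibition by 1.43 uM quinidine.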

Experiment [16] is described as follows: qHTS Assay for Identification of Small Molecule Agonists for Hypoxia Response Element Signaling Pathway (AID 914; active = well fitted activation curve with a large enough effect in the signal ratio, with a control signal flat, not every such curve was filed as active; the % refers to the signal ratio; note: % of control where 0% means no effect). Particulars: ME-180 (cervical carcinoma) HRE-bla reporter, beta-lactamase ratio, CoCl2, 17 h; activation: hits give high values. In a few lines: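 Positive modulation of EC50 CoCl2-induced hypoxia response element signaling is measured in ME-180 cells with a beta-lactamase reporter. Compounds are titrated, incubation runs 17 hours, and %Activity derives from the blue/green ratio.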

Sequence of Glucocorticoid receptor (Homo sapiens) (P04150 whole entry, looked up): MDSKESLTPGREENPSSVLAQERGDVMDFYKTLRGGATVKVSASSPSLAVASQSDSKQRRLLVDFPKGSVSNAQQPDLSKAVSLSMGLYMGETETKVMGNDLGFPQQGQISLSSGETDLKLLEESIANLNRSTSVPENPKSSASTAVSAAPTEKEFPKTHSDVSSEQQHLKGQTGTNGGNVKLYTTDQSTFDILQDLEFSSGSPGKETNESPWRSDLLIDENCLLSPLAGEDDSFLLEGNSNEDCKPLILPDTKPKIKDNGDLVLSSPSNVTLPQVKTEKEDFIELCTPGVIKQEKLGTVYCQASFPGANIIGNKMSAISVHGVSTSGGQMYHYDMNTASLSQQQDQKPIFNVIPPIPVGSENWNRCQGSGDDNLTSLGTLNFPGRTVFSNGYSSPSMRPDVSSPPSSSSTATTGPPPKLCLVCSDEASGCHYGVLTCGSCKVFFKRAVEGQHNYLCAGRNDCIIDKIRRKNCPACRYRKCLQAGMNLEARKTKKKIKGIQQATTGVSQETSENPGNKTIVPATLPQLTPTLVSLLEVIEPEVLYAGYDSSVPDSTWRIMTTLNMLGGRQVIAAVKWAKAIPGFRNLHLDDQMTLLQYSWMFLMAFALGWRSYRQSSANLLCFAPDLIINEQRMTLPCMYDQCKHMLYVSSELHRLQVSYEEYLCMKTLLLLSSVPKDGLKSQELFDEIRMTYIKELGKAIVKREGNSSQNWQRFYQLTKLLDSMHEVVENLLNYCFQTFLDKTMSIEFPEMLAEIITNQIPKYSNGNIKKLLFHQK
Sequence of 3',5'-cyclic-AMP phosphodiesterase 4B (Homo sapiens) (Q07343 whole entry, looked up): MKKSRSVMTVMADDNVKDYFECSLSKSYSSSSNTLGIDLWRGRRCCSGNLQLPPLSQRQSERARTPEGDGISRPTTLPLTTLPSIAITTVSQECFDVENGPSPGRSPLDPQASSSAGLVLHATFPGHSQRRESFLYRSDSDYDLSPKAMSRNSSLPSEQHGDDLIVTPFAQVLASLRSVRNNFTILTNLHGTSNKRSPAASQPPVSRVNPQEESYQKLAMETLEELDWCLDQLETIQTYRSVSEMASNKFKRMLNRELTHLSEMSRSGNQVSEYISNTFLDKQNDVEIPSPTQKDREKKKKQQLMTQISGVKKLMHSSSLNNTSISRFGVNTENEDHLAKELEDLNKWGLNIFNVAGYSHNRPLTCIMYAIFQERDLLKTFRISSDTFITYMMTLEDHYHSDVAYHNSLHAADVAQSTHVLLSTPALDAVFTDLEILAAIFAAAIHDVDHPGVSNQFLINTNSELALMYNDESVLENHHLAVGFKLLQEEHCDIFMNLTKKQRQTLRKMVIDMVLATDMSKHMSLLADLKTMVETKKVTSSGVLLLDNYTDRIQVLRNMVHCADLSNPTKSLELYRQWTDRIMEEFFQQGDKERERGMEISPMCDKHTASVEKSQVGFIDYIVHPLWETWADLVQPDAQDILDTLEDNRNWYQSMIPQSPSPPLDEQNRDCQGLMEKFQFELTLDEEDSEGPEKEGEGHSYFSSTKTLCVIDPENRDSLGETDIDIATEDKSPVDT
Sequence of Cytochrome P450 1A2 (Homo sapiens) (P05177 whole entry, looked up): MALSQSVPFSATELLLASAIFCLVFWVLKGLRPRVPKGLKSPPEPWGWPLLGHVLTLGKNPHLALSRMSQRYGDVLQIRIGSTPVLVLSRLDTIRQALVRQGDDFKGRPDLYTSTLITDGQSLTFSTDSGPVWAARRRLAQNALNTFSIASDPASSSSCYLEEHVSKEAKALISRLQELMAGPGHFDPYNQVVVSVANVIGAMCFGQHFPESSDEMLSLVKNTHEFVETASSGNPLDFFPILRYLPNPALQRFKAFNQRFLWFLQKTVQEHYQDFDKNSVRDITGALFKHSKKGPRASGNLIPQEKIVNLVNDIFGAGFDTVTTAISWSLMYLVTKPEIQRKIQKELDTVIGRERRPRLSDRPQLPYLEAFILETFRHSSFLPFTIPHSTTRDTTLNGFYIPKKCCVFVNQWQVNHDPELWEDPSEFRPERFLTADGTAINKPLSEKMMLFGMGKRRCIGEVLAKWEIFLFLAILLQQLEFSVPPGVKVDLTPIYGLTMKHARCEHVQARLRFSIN
Sequence of Lysosomal acid glucosylceramidase (Homo sapiens) (P04062 whole entry, looked up): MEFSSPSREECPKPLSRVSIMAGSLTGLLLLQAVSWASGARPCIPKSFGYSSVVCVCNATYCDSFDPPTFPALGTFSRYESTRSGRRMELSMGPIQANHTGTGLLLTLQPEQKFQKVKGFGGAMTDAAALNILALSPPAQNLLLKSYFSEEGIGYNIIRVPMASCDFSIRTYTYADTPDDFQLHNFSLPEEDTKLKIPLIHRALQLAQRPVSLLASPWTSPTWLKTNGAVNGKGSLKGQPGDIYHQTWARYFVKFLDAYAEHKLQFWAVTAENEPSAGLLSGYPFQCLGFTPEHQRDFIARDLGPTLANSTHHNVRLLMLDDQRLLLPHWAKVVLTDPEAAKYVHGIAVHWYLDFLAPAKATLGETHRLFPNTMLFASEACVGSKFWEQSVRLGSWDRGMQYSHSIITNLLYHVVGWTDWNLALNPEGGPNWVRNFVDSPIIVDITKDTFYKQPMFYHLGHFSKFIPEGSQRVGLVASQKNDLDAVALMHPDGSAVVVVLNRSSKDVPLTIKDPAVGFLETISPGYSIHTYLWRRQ
Sequence of Cytochrome P450 2C19 (Homo sapiens) (P33261 whole entry, looked up): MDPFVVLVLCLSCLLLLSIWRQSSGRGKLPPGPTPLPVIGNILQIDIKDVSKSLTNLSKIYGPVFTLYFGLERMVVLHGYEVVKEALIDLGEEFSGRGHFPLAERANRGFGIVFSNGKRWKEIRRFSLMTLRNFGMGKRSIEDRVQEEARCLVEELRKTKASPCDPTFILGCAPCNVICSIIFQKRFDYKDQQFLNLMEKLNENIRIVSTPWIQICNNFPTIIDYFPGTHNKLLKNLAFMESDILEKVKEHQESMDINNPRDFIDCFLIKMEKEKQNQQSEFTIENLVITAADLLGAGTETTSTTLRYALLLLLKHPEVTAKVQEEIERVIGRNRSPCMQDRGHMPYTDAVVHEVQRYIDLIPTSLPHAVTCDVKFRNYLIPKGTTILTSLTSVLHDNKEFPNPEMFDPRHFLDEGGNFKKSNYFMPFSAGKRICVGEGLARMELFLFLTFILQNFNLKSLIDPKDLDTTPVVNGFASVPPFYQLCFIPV
Sequence of Cytochrome P450 2C9 (Homo sapiens) (P11712 whole entry, looked up): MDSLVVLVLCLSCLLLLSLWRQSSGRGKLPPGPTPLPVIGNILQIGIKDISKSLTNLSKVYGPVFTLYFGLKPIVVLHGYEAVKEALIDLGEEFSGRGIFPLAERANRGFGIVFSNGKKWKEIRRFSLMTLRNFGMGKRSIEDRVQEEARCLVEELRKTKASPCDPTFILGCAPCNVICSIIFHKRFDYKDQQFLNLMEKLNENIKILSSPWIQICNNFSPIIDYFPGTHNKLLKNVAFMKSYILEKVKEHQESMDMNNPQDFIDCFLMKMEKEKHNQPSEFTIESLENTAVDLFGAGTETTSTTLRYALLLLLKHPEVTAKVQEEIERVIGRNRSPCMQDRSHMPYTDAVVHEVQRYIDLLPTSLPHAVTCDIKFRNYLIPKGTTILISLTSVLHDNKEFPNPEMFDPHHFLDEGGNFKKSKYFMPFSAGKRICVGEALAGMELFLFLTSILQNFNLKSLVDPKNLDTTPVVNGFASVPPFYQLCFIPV
Sequence of Cytochrome P450 2D6 (Homo sapiens) (P10635 whole entry, looked up): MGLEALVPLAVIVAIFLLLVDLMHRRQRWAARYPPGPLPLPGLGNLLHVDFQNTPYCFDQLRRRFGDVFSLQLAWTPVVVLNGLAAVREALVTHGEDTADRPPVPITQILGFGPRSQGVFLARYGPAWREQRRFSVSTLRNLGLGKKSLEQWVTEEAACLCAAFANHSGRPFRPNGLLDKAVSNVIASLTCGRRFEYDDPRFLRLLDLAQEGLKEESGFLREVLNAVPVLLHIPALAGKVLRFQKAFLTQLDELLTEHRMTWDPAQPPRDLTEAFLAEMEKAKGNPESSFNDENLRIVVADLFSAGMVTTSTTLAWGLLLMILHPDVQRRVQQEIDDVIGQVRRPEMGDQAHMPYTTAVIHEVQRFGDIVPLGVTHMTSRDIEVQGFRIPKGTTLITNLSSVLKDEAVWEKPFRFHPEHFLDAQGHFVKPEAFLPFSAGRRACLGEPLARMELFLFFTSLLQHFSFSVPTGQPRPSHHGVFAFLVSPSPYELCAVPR

For `CNc1nc(-c2ccc(N(C)C)cc2)nc2ccccc12`, the Potency was 6.77 µM (active) in experiment [1], 0.2 µM (active) in experiment [3], over 46 µM in [4] and over 46 µM in experiment [5]. Also, the activity change, negative = inhibition in experiment [2] was 15.8%. In addition, the Potency result in [6], in experiment [7] and in experiment [8] was “inactive” in each case. For the same compound, the call in [9] and in experiment [10] was inactive.
As for `COc1ccccc1CCn1c(=O)c(-c2ccc(Cl)cc2)nc2cncnc21`, the Potency in [1] was over 11.4 µM; in [3], 0.631 µM (active); in experiment [4], over 9.22 µM; in experiment [5] it was over 46 µM; in experiment [12] it was 3.98 µM (active); in [13] it was 0.398 µM (active). Moreover, the activity change, negative = inhibition in experiment [2] was 10.2%. The activity, negative = inhibition in experiment [11] is 6.76%. Also, the Potency entry in [6], in experiment [7] and in [8] was “inactive” each time. The result in [10] was inactive.
`O=S(=O)(c1ccccc1)N1CCC2(CCCN(Cc3nccs3)C2)CC1`: the values for the Potency in experiment [1], in experiment [5] and in experiment [12] were over 11.4 µM, over 46 µM and 3.16 µM (active), respectively. Further, the activity change, negative = inhibition in [2] was -17.2%. Also, the Potency result in experiment [3], in [6], in [7], in experiment [8] and in [13] was “inactive” in each case. Besides, in experiment [11], the activity, negative = inhibition was -1.51%. Besides, in [10], the result was inactive.
On to `O=C(Nc1ccccc1)N1CC2(CCN(C(=O)c3cc(C(F)(F)F)cc(C(F)(F)F)c3)CC2)C1`, for which the Potency in experiment [1] is over 11.4 µM; in experiment [5], over 46 µM. Also, the activity change, negative = inhibition in experiment [2] is 12.7%. The Potency result in [3], in experiment [6], in experiment [7] and in [14] was “inactive” in each case. The result in experiment [10] was inactive.
With `CC(C)NC(=O)N1CCCC2(CCN(C(=O)c3cccn3C)CC2)C1`, the Potency in experiment [1] is over 11.4 µM; in experiment [5], over 46 µM. The activity change, negative = inhibition in experiment [2] was 4.84%. Also, the Potency entry in experiment [3], in experiment [6], in experiment [7] and in [8] was “inactive” in each case. Moreover, the activity, negative = inhibition in experiment [11] was 14.5%. In addition, the result in experiment [10] was inactive.
As for `O=C(c1cnccn1)N1CCC2(CCCN(Cc3nccs3)C2)CC1`, the Potency in experiment [1] was over 11.4 µM; in experiment [3], 15.8 µM (active); in experiment [5], over 46 µM; in [15], 7.94 µM (active). Moreover, the activity change, negative = inhibition in experiment [2] is -20.7%. For the same compound, the activity, negative = inhibition in experiment [11] was -4.76%. Moreover, the Potency entry in experiment [6], in [7] and in [8] was “inactive” each time. In addition, the outcome in experiment [10] was inactive.
As for `O=S(=O)(c1ccccc1)N1CCC2(CCN(Cc3ccncc3)CC2)CC1`, the Potency in experiment [1] is over 11.4 µM; in [5], over 46 µM; in [12], 3.98 µM (active). In addition, the activity change, negative = inhibition in experiment [2] was -0.758%. Besides, the Potency result in experiment [3], in experiment [6], in experiment [7] and in experiment [8] was “inactive” throughout. In addition, the activity, negative = inhibition in [11] is 7.32%. In addition, the outcome in experiment [10] was inactive.
Turning to `N#Cc1cccc(NC(=O)N2CCCC3(CCN(C(=O)c4csnn4)CC3)C2)c1`, the Potency in experiment [1] is over 11.4 µM; in experiment [5], over 46 µM. For the same compound, the activity change, negative = inhibition in experiment [2] is 6.7%. In addition, the Potency result in experiment [3], in experiment [6], in experiment [7] and in [8] was “inactive” in each case. Further, the activity, negative = inhibition in experiment [11] is -0.264%. Further, the activation in experiment [16] is -5.53%. Also, the outcome in [10] was inactive.
